# Tau fluor cs: counter-screen for tau fibril formation inhibitors | 0.93% of 280,000 active | tau K18 P301L Alexa594 fluorescence, heparin fibrillization | Potency, µM (series often up to 57.7 µM), inactives show top-dose activity change, negative = decrease; note: potency is the fitted concentration of half-maximal effect; nearly all actives have a fitted effect of over 55% in size
#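 Human tau K18 P301L (15 uM unlabeled, 0.24 uM Alexa 594-labeled) in 100 mM sodium acetate pH 7 with 20 uM heparin, 6 hr at 37 C. ThT 30 uM added, 1 hr ambient; Alexa 594 FP and total fluorescence read at 555/632 nm.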
# Tau ThT inhib: inhibitors of human tau fibril formation, thioflavin T binding. P10636. recombinant tau K18 P301L, heparin-induced fibrillization, ThT fluorescence. Potency, µM (titrated, usually from 57.4 µM), for inactives: at the top dose activity, negative = inhibition, most hits filed as inhibitors. 2.1% of 270,000 active. AID 1460; note: potency is the fitted concentration of half-maximal effect; nearly all actives have a fitted effect of over 55% in size
#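 Aggregation was driven by heparin (20 uM final) acting on recombinant tau […] bearing P301L in 100 mM sodium acetate pH 7; fibrils were detected with Thioflavin T.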
# FBPA coupling cs: inhibits coupling enzyme system, counter-screen for aldolase hits; coupling enzyme system counterscreen, AmpLite Red fluorescence; activity change, negative = inhibition, % at 58.2 µM, hits read low; 0.67% of 290,000 active; in the data active = activity change below about -30%
#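 Compounds tested against the coupling enzymes alone at 57.5 uM final; readout was AmpLite Red fluorescence (525/598 nm) after 20 min at RT.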
# USP1 inh: USP1/UAF1 (human) deubiquitinase inhibition; Potency, µM (top dose mostly 57.1 µM), for inactives: at the highest dose activity change, negative = inhibition, usual class: inhibitors; 0.23% of 390,000 active; recombinant USP1/UAF1, Ub-Rhodamine cleavage fluorescence; O94782; note: potency is the fitted concentration of half-maximal effect; nearly all actives have a fitted effect of over 60% in size
# Target sequence (O94782 whole entry, looked up): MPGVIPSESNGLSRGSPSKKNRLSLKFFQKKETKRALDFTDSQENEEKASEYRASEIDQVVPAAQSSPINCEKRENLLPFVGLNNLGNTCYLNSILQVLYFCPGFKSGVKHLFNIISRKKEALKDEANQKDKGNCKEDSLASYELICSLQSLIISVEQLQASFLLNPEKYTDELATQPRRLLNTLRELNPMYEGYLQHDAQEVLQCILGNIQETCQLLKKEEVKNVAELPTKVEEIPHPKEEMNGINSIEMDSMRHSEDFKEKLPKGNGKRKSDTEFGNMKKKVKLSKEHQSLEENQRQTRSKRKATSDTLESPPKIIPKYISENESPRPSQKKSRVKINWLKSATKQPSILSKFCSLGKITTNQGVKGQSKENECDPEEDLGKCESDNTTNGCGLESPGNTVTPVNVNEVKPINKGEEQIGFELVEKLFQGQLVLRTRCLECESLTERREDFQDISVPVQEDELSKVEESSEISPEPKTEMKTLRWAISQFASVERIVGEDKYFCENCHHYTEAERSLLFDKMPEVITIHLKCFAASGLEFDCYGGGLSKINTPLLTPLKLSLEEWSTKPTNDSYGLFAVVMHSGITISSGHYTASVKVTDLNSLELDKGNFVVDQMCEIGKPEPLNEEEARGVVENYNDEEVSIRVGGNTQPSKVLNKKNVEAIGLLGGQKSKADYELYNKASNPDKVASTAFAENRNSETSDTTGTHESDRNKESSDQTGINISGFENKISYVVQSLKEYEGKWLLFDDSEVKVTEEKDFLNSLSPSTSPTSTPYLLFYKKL
#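 1 nM enzyme complex + cpd, 15 min RT; start with Ub-Rho 150nM final; kinetic fluorescence ex 480/em 540, 6 reads q60 s. Buffer 50mM HEPES pH 7.8, 0.5mM EDTA, 0.1 mg/ml BSA, 1mM TCEP, 0.01% Tween-20.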
# Tau fibril FP: blocks human tau fibril formation measured by polarization | P10636 | K18 P301L tau heparin fibrillization, Alexa594 FP, 6 h | Potency, µM (titrated, usually from 57.7 µM), without a hit: top-dose activity, negative = inhibition, actives largely listed as inhibitors | 0.39% of 280,000 active | AID 1468; note: potency is the fitted concentration of half-maximal effect; nearly all actives have a fitted effect of over 55% in size
#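 Heparin (20 uM) drove fibril formation of recombinant tau K18 P301L, 15 uM unlabeled with 0.24 uM Alexa 594 label, for 6 hr at 37 C in 100 mM sodium acetate pH 7. Fluorescence polarization (555/632 nm) read 1 hr after 30 uM ThT.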
# The depositor's hits bear a star; ? = inconclusive; . = no result given; [ ] = dose if it differs, or a comment. Hits are enriched below; roughly 2.3% of the tested compounds scored in any of these assays. Unless noted, calls come from the whole dose curve; as a rule, active = well fitted curve in the direction sought with a large enough effect; inconclusive = small, poorly fitted or top-dose-only effect, or another doubt; inactive = no such curve, though single readings can be large; an effect the other way counts as inactive or inconclusive. % is set by controls: 0 for no effect and ±100 for the full control effect.
SMILES,Tau fluor cs,Tau ThT inhib,FBPA coupling cs,USP1 inh,Tau fibril FP
COC(=O)C(=Cc1ccccc1[N+](=O)[O-])C(=O)OC,-27%,25µM*,0,-7%,?
O=C(O)CCC(=O)Nc1sc2c(c1C(=O)Nc1cccc3ccccc13)CCCCC2,6%,-3%,-1,-1%,9%
Oc1ccccc1-c1nc(NCc2cccnc2)c2ccccc2n1,?,-15%,-7,-4%,?
CCCN1CCC(=O)N(C(CSc2ccc(C)cc2)CC(C)C)CC1 (centres undefined),.,.,0,.,.
CCOc1ccc(N2CSC3=C(C#N)C(c4ccco4)CC(=O)N3C2)cc1 (centres undefined),?,14µM*,-29,-3%,?
COC(=O)/C=C1\OC(c2ccccc2)=CC1=O,-1%,25µM*,3,.,-10%
CCC1CCc2nc3sc(C(=O)Nc4ccc(F)cc4F)c(N)c3cc2C1 (centres undefined),-8%,-2%,.,?,7%
COc1ccc(-c2cc(C(=O)Nc3c(C)nn(Cc4ccccc4C)c3C)no2)cc1,-7%,0%,.,-12%,-11%
O=C(OCC(=O)N1CCCCC1)c1ccc2ccccc2n1,.,.,.,-8%,.
COC(=O)c1cccc(NC(=O)Nc2ccc(Cl)c(Cl)c2)c1,?,?,0,-11%,13µM*
CCOc1ccc(CNCCN2CCCC2)cc1,.,.,0,-9%,.
Cc1cccc(N=N/C(=C\O)C(=O)c2cccs2)c1,-17%,28µM*,-4,-12%,-7%
COc1ccc2c(CNC3CCCCCC3)c(C(=O)O)n(Cc3ccccc3F)c2c1,-6%,-4%,.,-15%,4%
COC(=O)c1ccc(NC(=O)CSc2cn(CC(=O)N3CCCCCC3)c3ccccc23)cc1,-26%,-13%,.,?,8%
CC[n+]1ccc(/C=C/c2ccc(N(C)C)cc2)c2ccccc21,0.71µM*[fluorescent],1.4µM*,-10,-21%,?
O=C1C(=O)c2ccc(-c3ccccc3)cc2-c2ccccc21,-18%,1.3µM*,-72*,5µM*,?
COc1ccc(-n2c(C)c3c(OC)cccc(=O)c3c2C)cc1,-23%,18µM*,-3,-11%,?
Cc1cccc(NC(=O)CSc2nccn2-c2cccc(Cl)c2)c1C,-13%,-19%,.,?,-1%
O=C1N=c2ccc(Br)cc2=C1c1sc(=S)n(NS(=O)(=O)c2ccccc2)c1O,14µM*[quencher],11µM*,0,-27%,?
Cc1cc2nc(CO)[nH]c2cc1C,7%,1%,3,-22%,9%
CCc1nnc(NS(=O)(=O)c2ccc(NS(=O)(=O)c3ccc(NC(C)=O)cc3)cc2)s1,-3%,-1%,11,.,0%
Cc1ccc(-c2[nH]c3ccccc3c2SCCNC(=O)c2cc3ccccc3oc2=O)cc1,8.9µM*[quencher],?,1,-10%,-9%
CCN(CC)C(=O)c1sc2c(c1C)c(=O)n(Cc1ccccc1)c(=O)n2Cc1c(C)cc(C)cc1C,4%,-3%,.,-12%,-4%
O=C1CSC(=S)N1/N=C/c1cc(Br)c(O)c(Br)c1,.,.,-1,18µM*,.
COc1ccc(-n2cc(C(=O)OCc3ccc(F)c(F)c3)c3ccccc3c2=O)cc1,-8%,4%,.,?,-3%
SMILES,Tau fluor cs,Tau ThT inhib,FBPA coupling cs,USP1 inh,Tau fibril FP
CCOC(=O)c1ccc(NC(=O)Cn2cc(C(=O)c3cccs3)c3ccccc32)cc1,?,-11%,.,-11%,16µM*
Cc1ccc(N=Cc2cc3c(cc2[N+](=O)[O-])OCO3)cc1[N+](=O)[O-],.,.,.,-10%,.
Cc1ccc(CNC(=O)c2ccc(CSCc3ccccc3Cl)o2)cc1,-7%,-10%,.,11%,9%
Cc1ccc(Cn2ccnc2SCC(=O)NCc2ccc(F)cc2)cc1,-15%,-13%,.,-19%,-1%
CSc1cccc(NC(=O)Cn2ncn3c(cc4ccccc43)c2=O)c1,20µM*[quencher],-16%,.,-17%,-8%
Cc1ccc(CN(C)CC(=O)Nc2ccccc2C(=O)NC2CC2)o1,.,.,.,-6%,.
CN1C(=O)/C(=C/C=C2\SCCN2C)N(C)C1=S,-15%,28µM*,-17,?,-8%
O=C1CN(C(=O)COC(=O)c2ccc(C(F)(F)F)cc2)c2ccccc2N1,.,.,.,-12%,.
O=C1C=C(N2CCCCC2)c2ccccc2C1=O,.,.,.,7.9µM*,.
Cn1ccc2cc(NC(=O)Nc3cccnc3)ccc21,14µM*[quencher],?,1,-24%,?
COC(=O)c1c(-c2cccs2)csc1NC(=O)c1ccc(C(C)(C)C)cc1,-11%,25µM*,.,?,22µM*
CC(C(=O)O)N1C(=O)/C(=C/C=C/c2ccco2)SC1=S (centres undefined),?,8.9µM*,.,?,?
O=S(=O)(Nc1cc(O)cc2cccnc12)c1ccc(Cl)s1,.,.,-64*,.,.
Cc1c(C(=O)Nc2cccc(C#N)c2)sc2nc3n(c(=O)c12)CCCCC3,-18%,-15%,.,?,-3%
O=C(/C=C/c1ccccc1)n1cnnc1SC/C=C/c1ccccc1,-13%,28µM*,1,-23%,?
COc1cc(C(=O)O/N=C2/C=C(C)C(=O)C=C2C)cc(OC)c1OC,-5%,?,-10,-21%,-2%
COc1ccc(-n2c(C)cc(/C=C3\C(=O)NN(c4ccccc4)C3=O)c2C)cc1,-30%,?,1,-17%,9%
Cc1ccc(C)c(Cn2c(=O)c3c(nc4n3CCN4c3ccc(F)cc3)n(C)c2=O)c1,-10%,-11%,.,4%,-6%
Cc1ccc(C2C(C#N)=C(N)Oc3c2oc(CO)cc3=O)o1 (centres undefined),-20%,?,-38*,-11%,?
CC(C)CN1C(=O)/C(=C(/C#N)C(=O)NC2CCCCC2)c2ccccc21,-13%,18µM*,-6,-27%,?
CCc1ccc(NC(=O)C2CCN(C(=O)N3CC(CC)Oc4ccccc43)CC2)cc1 (centres undefined),16µM*[quencher],?,.,-13%,?
CCCCC1OC23CCCCC2C(C#N)(C(=N)O3)C1(C#N)C#N (centres undefined),-8%,?,-4,-31%,-4%
CC(=C1C(=O)c2ccccc2C1=O)N1CCN(Cc2ccccc2)CC1,-26%,?,-7,-20%,-6%
Cc1ccc(S(=O)(=O)N2CCCc3cc(NC(=O)c4cccc(Cl)c4)ccc32)cc1,?,10%,.,-11%,?
Cc1ccnc(NC(c2ccccc2O)c2oc(CO)cc(=O)c2O)c1 (centres undefined),-9%,?,-33*,-14%,-2%

# Source: PubChem BioAssay
